In PubChem BioAssay (NCI):
Compounds without any hit were thinned out: in the full panel of roughly 83,000, 20% have a hit.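 Cells were grown in 96-well plates and exposed to the test compound at a single concentration for 48 hours; results are reported as percent growth, with values below 10 considered active.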 Activity calls are given as the source filed them.

test system: OVCAR-4 ovarian; assay: NCI-60 one-dose screen, 48 h (100 = growth as untreated, 0 = no growth, -100 = all killed); conditions: 10 µM unless noted

SMILES	growth
CCCCNc1ccc2c3c(cccc13)C(=O)N(c1cccc(-c3nn(-c4ccccc4)cc3-c3nc4ccccc4s3)c1)C2=O	101% (inactive)
COc1ccc(-c2cc(-c3cc(OC)c(OC)c(OC)c3)[nH]c(=O)c2C#N)cc1	7.74% (active)
COc1cc(C2CC(c3ccc(Cl)cc3)=Nc3c(N)nc(N)nc3N2)ccc1Oc1nc(Nc2ccc(F)cc2)nc(N(C)C)n1 (stereo not drawn)	29% (inactive)
O=C(O)CC1S/C(=N/N=C/c2nc3ccccc3s2)NC1=O (stereo not drawn)	82.1% (inactive)
Cc1ccc(S(=O)(=O)N(CCn2ccnc2[N+](=O)[O-])CCn2ccnc2[N+](=O)[O-])cc1	107% (inactive)
N#CCc1nnc(NC(=O)c2ccc(-n3c(=O)[nH]c4ccccc4c3=O)cc2)s1	106% (inactive)
O=C(N/N=C/c1ccc(Br)o1)c1[nH]c2ccc(Br)cc2c1-c1ccccc1	-17.2% (active)
COc1ccc(N=Nc2c(N)nn3c(-c4ccc([N+](=O)[O-])cc4)ccnc23)cc1	92.8% (inactive)
Cn1cc(-c2cc(N)n3nc(-c4c[nH]c5ccc(Cl)cc45)cc3n2)c2cc(Br)cnc21	-54% (active)
CN1C(=O)C2(C(C#N)=C(c3ccc(Cl)cc3)Nc3c2c(-c2ccccc2)nn3-c2ccccc2)c2ccccc21 (stereo not drawn)	96.1% (inactive)
Cc1nn(-c2ccccc2)c2nc(C)n(C(=O)N/N=C/c3ccccc3)c(=O)c12	101% (inactive)
CN1CCN(CCS(=O)(=O)Nc2cc(-c3ccc4ncnc(Nc5ccc(F)c(Cl)c5)c4c3)cnc2Cl)CC1	32.3% (inactive)
COc1cc(C2CC(c3ccc(C(F)(F)F)cc3)=Nc3c(N)nc(N)nc3N2)ccc1Oc1nc(Nc2ccc(F)cc2)nc(N(C)C)n1 (stereo not drawn)	37.1% (inactive)
COc1ccc2[nH]c(=O)c(CSc3ccccc3Nc3nccc(-c4ccc5c(c4)OCO5)n3)cc2c1	61.1% (inactive)
Cc1cc(=O)oc2cc(OCC(O)CNN3C(=O)c4cccc5c(N6CCN(C)CC6)ccc(c45)C3=O)ccc12 (stereo not drawn)	99.1% (inactive)
CC[C@]12C=CCN3CC[C@]4(C(=C(C(=O)OC)C1)Nc1cc(OC)c([C@@H]5[C@H]6O[C@H]6[C@@]6(CC)CC(C(=O)OC)=C7Nc8cc(OC)ccc8[C@@]78CCN5[C@@H]68)cc14)[C@@H]32	59.8% (inactive)
C#CCCCNCCNc1ccnc2cc(Cl)ccc12	89.8% (inactive)
CCOC(=O)/C(F)=C/C1CC1C(c1ccccc1)c1ccccc1 (stereo not drawn)	87.3% (inactive)
S=C(NCCc1ccccc1)Nc1ccc(OCc2nc3ccc(Cl)cc3[nH]2)cc1	32.1% (inactive)

SMILES	growth
Cc1ccc(C(=O)C[n+]2cccc3c4ccccc4ccc32)cc1	21.1% (inactive)
CCCn1c(NC(=O)c2cccc(C(N)=O)c2)nc2cc(CN3CCCCC3)ccc21	90.2% (inactive)
CCC(=O)c1c2c(c3ccc4c5ccccc5ccc4n13)C(=O)c1ccccc1C2=O	88.2% (inactive)
O=C1/C(=C/c2cnc(-c3ccccc3)s2)SC(=S)N1Cc1ccc2c(c1)OCO2	77.5% (inactive)
O=c1[nH]c2ccccc2cc1COc1ccc(Nc2nccc(-c3ccc(Cl)cc3)n2)cc1	95.6% (inactive)
O=C(/C=C1\C(=O)N(Cc2ccccc2)c2ccccc21)c1cc2ccccc2oc1=O	84.5% (inactive)
COc1ccc(NC(=O)Cn2c(/C=C/c3cccc(Br)c3)nc3ccccc3c2=O)cc1	-45.7% (active)
O=c1ccc(Cn2c(C(F)(F)F)cc3c(Cl)ncnc32)c[nH]1	-2.63% (active)
CCCCC[C@@H]1C/C=C(\C)[C@@H](O)C(C)(C)C(=O)[C@@H](C)/C=C(\C)[C@@H]2C[C@H](O)C[C@](O)(CC(=O)O1)O2	27.7% (inactive)
COc1cc(NC(=O)CSc2nnc(-c3ccc(-c4nc5ccc(Cl)cc5[nH]4)cc3)o2)cc(OC)c1OC	64.8% (inactive)
Cc1ccc(C2CC(c3ccc(S(=O)(=O)NCCNc4nc(N(C)C)nc(N5CCOCC5)n4)cc3)=Nc3c(N)nc(N)nc3N2)cc1 (stereo not drawn)	55.7% (inactive)
CCCCNC(=S)Nc1ccc(OCc2nc3ccc(Cl)cc3[nH]2)cc1	21.5% (inactive)
Nc1nn2c(-c3cc4cc(Br)ccc4oc3=O)ccnc2c1N=Nc1ccc(S(N)(=O)=O)cc1	100% (inactive)
OCCn1cc(-c2nc3ccc4[nH]ncc4c3c3c2CCCC3)cn1	64.2% (inactive)
CN(C)CCCc1ccc(Nc2cnn(C)c(=O)c2Cl)cc1	100% (inactive)
Nc1cc2ccccc2c(=O)n1NC(=O)c1ccccc1	98.6% (inactive)
Cn1cc(-c2cc(N)n3nc(-c4c[nH]c5ccccc45)cc3n2)c2cc(Cl)ccc21	-29.3% (active)
O=C(NC(=S)N1CCN(c2ncnc3c2cnn3-c2ccccc2)CC1)c1ccc(Br)cc1	41.9% (inactive)
O=C(N/N=C/c1ccc(B(O)O)s1)c1[nH]c2ccc(Br)cc2c1-c1ccccc1	-63.6% (active)
